Experimental data as given in PubChem BioAssay AID1159580 (chemical genetic matrix, 2015).
Among all 5,500 compounds or so, about 2,000 (36%) were called active. Roughly 18% stayed inconclusive and do not appear here. Rule as the data show it: active = normalized growth mostly below about 0.91 (no sharp cut-off); inconclusive = no clear call, values can overlap the other calls; inactive = mostly above about 0.92. The list shows a part of the results.

Assay: chemical genetic growth profiling, strain panel (AID 1159580);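 also: tested at 20 µM; growth read once vehicle control cultures reached saturation at 30 °C; 1 = growth at the plate median or of vehicle wells; lower values mean less growth of the strain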
Details: S. cerevisiae deletion strains, growth OD

Measured: normalized growth

CC(=O)OCCCCN1C(=O)c2ccccc2C1=O
inactive: locus YAL013W, strain DEP1, stronger effect = lower value 0.995 | locus YBR229C, strain ROT2, stronger effect = lower value 1 | locus YCL061C, strain MRC1, stronger effect = lower value 0.986 | locus YDL101C, strain DUN1, stronger effect = lower value 1.04 | locus YDL134C, strain PPH21, stronger effect = lower value 1 | locus YDR150W, strain NUM1, stronger effect = lower value 0.988 | locus YEL061C, strain CIN8, stronger effect = lower value 0.995 | locus YGR078C, strain PAC10, stronger effect = lower value 1.01 | locus YHR030C, strain SLT2, stronger effect = lower value 0.943 | locus YHR087W, strain rtc3, stronger effect = lower value 1.01 | locus YJL187C, strain SWE1, stronger effect = lower value 1 | locus YJR043C, strain POL32, stronger effect = lower value 0.997 | locus YJR075W, strain HOC1, stronger effect = lower value 0.977 | locus YKL190W, strain CNB1, stronger effect = lower value 0.999 | locus YLR039C, strain RIC1, stronger effect = lower value 1.02 | locus YLR058C, strain SHM2 (second series), stronger effect = lower value 0.994 | locus YLR085C, strain ARP6, stronger effect = lower value 0.967 | locus YLR262C, strain YPT6, stronger effect = lower value 1.02 | locus YML094W, strain GIM5, stronger effect = lower value 1.05 | locus YMR219W, strain ESC1, stronger effect = lower value 1 | locus YMR263W, strain SAP30, stronger effect = lower value 0.996 | locus YNL153C, strain GIM3, stronger effect = lower value 1.02 | locus YNL298W, strain CLA4 (second series), stronger effect = lower value 0.983 | locus YNL322C, strain KRE1, stronger effect = lower value 1 | locus YNR030W, strain Alg12, stronger effect = lower value 0.995 | locus YOL006C, strain TOP1, stronger effect = lower value 0.993 | locus YPL055C, strain LGE1, stronger effect = lower value 1 | locus YPL241C, strain CIN2, stronger effect = lower value 1.05 | locus YPR135W, strain CTF4, stronger effect = lower value 0.975
